# In PubChem BioAssay (NCATS):
# Values joined by “and” are separate entries in the source; they are usually repeats but may differ in a detail not shown here. Identical values can stand only once. Results filed as inconclusive are left out. Where a call stands in place of a potency, no number is given. Active and inactive are the calls of the source. Unless noted, calls follow the shape of the dose curve; as a rule, active = well fitted curve in the direction sought with a large enough effect; inconclusive = small, poorly fitted or top-dose-only effect, or another doubt; inactive = no such curve, though single readings can be large; an effect the other way counts as inactive or inconclusive.
# How the values were obtained:
# [1] = biological target: Cytochrome P450 1A2 (Homo sapiens) (UniProt P05177); assay: p450-cyp1a2 (AID 410; calls by dose curve)
# How it was run: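 Read-out is luminescence from luciferin produced by CYP1A2 demethylation of Luciferin-ME (100uM, at Km). Detection reagent stopped the 60 min NADPH-dependent reaction; signals were normalized to 57 uM furafylline.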
# [2] = Stat Signaling Pathway (AID 446; active = well fitted curve in either direction with a large enough effect, not every such curve was filed as active;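 also: ME-180 cervical cancer cells given 40 pM IL-6 alongside compound; SIE-controlled beta-lactamase reporter measured as 460/530 nm FRET emission ratio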)
# How it was run: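 Emission at 460 and 530 nm (excitation 405 nm) reports SIE-controlled beta-lactamase in ME-180 cells. Cells received compound with 40 pM IL-6 for 5 hrs at 37 C; data scaled between 300 pM IL-6 and 125 nM JAK-inhibitor controls.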
# [3] = biological target: Glucocorticoid receptor (Homo sapiens) (UniProt P04150); assay: GR-EFC Redistribution (AID 451; calls by dose curve; also: potency is read from the fitted curve at half-maximal effect); settings: CHO-K1 GR-EFC translocation, beta-gal luminescence, 2 h
# How it was run: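 CHO-K1 cells stably expressing nuclear-localized β-gal enzyme acceptor and GR fused C-terminally to the enzyme donor fragment; ligand-driven nuclear translocation restores β-gal by complementation. Compounds titrated up to 46 uM final, 2 h at 37 °C; luminescence read.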
# [4] = biological target: Mitogen-activated protein kinase 10 (Mus musculus) (UniProt Q61831); assay: JNK3 AlphaScreen Assay (AID 530; active = well fitted curve in either direction with a large enough effect, not every such curve was filed as active;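 also: kinase came from lysate of stimulated human HepG2 cells; signal reports phosphorylation of biotinylated GST-cJun 1-79 at Ser73 with 10 µM ATP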)
# How it was run: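 Biotinylated GST-cJun(1-79) served as substrate for JNK3 in HepG2 lysates stimulated with IL-1beta and TNF-alpha. ATP was 10 uM final, pH 7.6. Ser73 phosphorylation was quantified by AlphaScreen (680 nm excitation).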
# [5] = biological target: Guanine nucleotide-binding protein G(i) subunit alpha-1 (Homo sapiens) (UniProt P63096); assay: qHTS Assay for Inhibitors of RGS12 GoLoco Motif Activity (Green Fluorophore) (AID 879);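 also: negative values mean loss of peptide binding seen as reduced polarization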
# How it was run: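 A drop in FITC polarization marked displacement of the FITC-tagged RGS12 GoLoco peptide (10 nM) from Gαi1 (50 nM). Compounds were incubated 10 min at room temperature in Tris pH 7.5 buffer containing 150 mM NaCl, 0.1 mM GDP and 0.05% NP40; unlabeled peptide titration served as control.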
# [6] = biological target: Cytochrome P450 2D6 (Homo sapiens) (UniProt P10635); assay: qHTS Assay for Inhibitors and Substrates of Cytochrome P450 2D6 (AID 891); also: nearly all actives have a fitted effect of over 60% in size; also: potency is read from the fitted curve at half-maximal effect;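 as to activity change, negative = inhibition: luciferin methyl ether substrate demethylated by CYP2D6 with NADPH regeneration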
# How it was run: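 Luminescent read-out of luciferin formed by 5 nM human CYP2D6 demethylating 30 uM Luciferin-ME EGE (Km level) over 60 min at room temperature after NADPH regeneration addition. Data normalized to full inhibition by 1.43 uM quinidine.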
# [7] = biological target: Cytochrome P450 2C19 (Homo sapiens) (UniProt P33261); assay: qHTS Assay for Inhibitors and Substrates of Cytochrome P450 2C19 (AID 899); also: nearly all actives have a fitted effect of over 60% in size; also: potency is read from the fitted curve at half-maximal effect
# How it was run: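 NADPH-dependent conversion of Luciferin-H EGE (10uM, at KM) by 5nM enzyme in 50mM KPO4, 60 min at 37C following 10 min compound preincubation. Stopped with luciferin detection buffer; luminescence read after 20 min.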
# [8] = biological target: Muscarinic acetylcholine receptor M1 (Rattus norvegicus) (UniProt P08482); assay: qHTS Assay for Antagonists of Acetylcholine Muscarinic M1 Receptor: Kinetic Measurement of Intracellular Calcium Response (AID 943);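 also: Fluo-4 calcium signal as peak divided by basal fluorescence over 4 min; nearly all actives have a fitted effect of over 75% in size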
# How it was run: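 Quantitative HTS in CHO-M1 (rat receptor) cells: 10 min compound exposure ahead of 100 nM carbachol, Fluo-4 fluorescence followed 4 min, value expressed as peak-to-basal ratio.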
# [9] = biological target: Muscarinic acetylcholine receptor M1 (Rattus norvegicus) (UniProt P08482); assay: qHTS Assay for Antagonists of Acetylcholine Muscarinic M1 Receptor: Measurement of IP-One Response (AID 944); also: nearly all actives have a fitted effect of over 75% in size
# How it was run: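 Antagonism was measured as loss of carbachol-driven (EC80) IP1 accumulation in CHO cells carrying rat M1, using a homogeneous IP-One TR-FRET kit read at 620 and 665 nm.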
# [10] = biological target: Pyruvate kinase (Leishmania mexicana) (UniProt Q27686); assay: qHTS Validation Assay for Inhibitors of Leishmania Mexicana Pyruvate Kinase (AID 945)
# How it was run: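 LmPYK E451W 0.2 nM; 0.5 mM PEP, 0.1 mM ADP, 7 mM MgCl2, 50 mM KCl, imidazole pH 7.2, 0.01% Tween 20, 0.05% BSA; 1 h RT; PKLight luminescence; DMSO-normalized.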
# [11] = biological target: Pyruvate kinase PKM (Homo sapiens) (UniProt P14618); assay: qHTS Assay for Activators of Human Muscle Pyruvate Kinase (AID 954; active = well fitted curve in the direction sought with a large enough effect, not every such curve was filed as active)
# How it was run: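 PKM2, human, >95% pure, 0.1 nM; PEP 0.5 mM (Km), ADP 0.1 mM; 50 mM imidazole pH 7.2, 50 mM KCl, 0.01% Tween 20, 0.05% BSA; 1 h RT; luciferase luminescence readout.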
# [12] = biological target: Alpha-galactosidase (Coffea arabica) (UniProt Q42656); assay: Counterscreen for Glucocerebrosidase Inhibitors: qHTS Assay for Coffee Bean alpha-Galactosidase at pH 4.5 (AID 957)
# How it was run: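 Quantitative HTS of compounds (0.7 nM to 77 uM) against coffee bean alpha-galactosidase at pH 4.5, measuring 4-methylumbelliferone fluorescence released from 80 uM substrate.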
# [13] = biological target: Alpha-galactosidase A (Homo sapiens) (UniProt P06280); assay: Counterscreen for Glucocerebrosidase Inhibitors: qHTS Assay for Human alpha-Galactosidase at pH 4.5 (AID 992)
# How it was run: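 Fluorogenic 4-MU alpha-D-galactoside (80 uM) hydrolysis, 2 nM enzyme, pH 4.5 citrate buffer + 0.005% Tween-20; 20 min RT; NaOH/glycine pH 10 stop; Ex365/Em440. Compounds titrated 0.7 nM–77 uM; Hill-equation AC50.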
# [14] = biological target: alpha-glucosidase (Oryza sativa, rice) (UniProt Q653V4); assay: Counterscreen for Glucocerebrosidase Inhibitors: qHTS Assay for Rice alpha-Glucosidase at pH 5.0 (AID 997)
# How it was run: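 Endpoint fluorogenic assay at pH 5.0: compounds (0.7 nM to 77 uM) titrated against 4 nM rice enzyme and 400 uM 4-MU-alpha-glucoside for 20 min at room temperature; NaOH/glycine stop, read ex 365/em 440 nm, Hill-fitted AC50.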
# [15] = biological target: Alpha-galactosidase (Coffea arabica) (UniProt Q42656); assay: Counterscreen for Glucocerebrosidase Inhibitors: qHTS Assay for Coffee Bean alpha-Galactosidase at pH 5.9 (AID 998)
# How it was run: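 In 50 mM citric acid pH 5.9 with 0.005% Tween-20, coffee bean enzyme hydrolyses 80 uM 4-MU alpha-D-galactopyranoside over 20 min at RT. Activity is normalized to controls; AC50 comes from Hill-modelled concentration-response data.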
# [16] = qHTS Assay for Lipid Storage Modulators (AID 1519; calls by dose curve); settings: Drosophila S3 cells, BODIPY lipid droplet/cell ratio, laser cytometry, cells loaded with oleic acid
# How it was run: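 Cells seeded at 5,000 per well were treated with compounds over a concentration series and loaded with oleic acid (400 uM, as added). Lipid droplet fluorescence (488 nm excitation, 500-530 nm channel) was read by laser-scanning cytometry and normalized to 20 uM Triacsin C.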
# [17] = biological target: Ubiquitin carboxyl-terminal hydrolase 1 (Homo sapiens) (UniProt O94782); assay: Inhibitors of USP1/UAF1: Pilot qHTS (AID 504865);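 also: rhodamine fluorescence freed from ubiquitin-rhodamine substrate followed over time; top concentration of the series differs between compounds; nearly all actives have a fitted effect of over 35% in size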
# How it was run: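 In 50mM HEPES pH 7.8 containing 0.5mM EDTA, 1mM TCEP, 0.1 mg/ml BSA and 0.01% Tween-20, 1nM USP1/UAF1 is exposed to compound for 15 min, then Ub-Rho (150nM final) is added and fluorescence is read over time.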
# [18] = biological target: DNA dC->dU-editing enzyme APOBEC-3G (Homo sapiens) (UniProt Q9HC16); assay: qHTS for inhibitors of Vif-A3G interactions: Validation (AID 588379)
# How it was run: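 Yellow fluorescence (Ex 488, Em 500-530) of Vif-coexpressing HeLa A3G-eYFP cells, scanned by Acumen cytometer, reports blocked A3G degradation. Cells plated at 700/well overnight at 37 deg C before compound addition, then a further overnight compound incubation at 37 deg C.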
# [19] = Primary qHTS for small molecule stabilizers of the endoplasmic reticulum resident proteome: Secreted ER Calcium Modulated Protein (SERCaMP) assay (AID 1508630)
# How it was run: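 The SH-SY5Y reporter protocol was run at 3 concentrations up to 38.3 uM (primary) or 11 concentrations (follow-up): 16 h compound, 100 nM thapsigargin for 4 h, then extracellular luciferase luminescence.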
# [20] = AP1 Signaling Pathway (AID 357; active = well fitted curve in either direction with a large enough effect, not every such curve was filed as active;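 also: ME-180 reporter cells stimulated with EGF at its EC50 level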)
# How it was run: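 Read-out was the 460nm/530nm emission ratio (excitation 405nm) after CCF4 loading for 2.5 hours at room temperature. Cells carried an AP-1-driven beta-lactamase reporter, were stimulated with EC50 EGF plus compound for 5 hours, and AC50 values came from titrations.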
# [21] = NFAT Signaling Pathway (AID 444; active = well fitted curve in either direction with a large enough effect, not every such curve was filed as active;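 also: carbachol stimulus at about its EC50 of 1 µM final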); settings: Jurkat NFAT-bla M1, carbachol, beta-lactamase ratio, 5 h; at 38 µM (top of the series)
# How it was run: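 Jurkat cells carrying an NFAT-driven β-lactamase reporter and co-transfected muscarinic M1 receptor were treated with compound plus carbachol (1 uM final, an EC50 level) for 5 h at 37 °C. CCF4 loading followed for 1 h at RT; 460/530 nm ratio gave %activity.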
# [22] = biological target: 3',5'-cyclic-AMP phosphodiesterase 4B (Homo sapiens) (UniProt Q07343); assay: qHTS Assay for Inhibitors of PDE-IV (AID 607; active = well fitted activation curve with a large enough effect in the main read-out, with a control signal flat, not every such curve was filed as active)
# How it was run: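 The readout is membrane depolarisation from a cAMP-sensing CNG channel, detected with a potential dye at ex 535/em 590. Cells were HEK293-derived (endogenous PDE-IV) at 1000 cells/well, titrated up to 22.9 uM final.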
# [23] = biological target: Cytochrome P450 2C9 (Homo sapiens) (UniProt P11712); assay: qHTS Assay for Inhibitors and Substrates of Cytochrome P450 2C9 (AID 883); also: nearly all actives have a fitted effect of over 60% in size
# How it was run: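 A luminogenic readout tracked human CYP2C9 (10nM) converting deoxyluciferin (100uM, at KM) in 25mM KPO4 during 60 min at 37C with regenerated NADPH. Values normalized to 57uM sulphaphenazole as complete inhibition.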
# [24] = Confirmation and Secondary Assay for Modulators of Hemoglobin Beta Chain Splicing at IVS2 654 locus (AID 910);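 also: per-well total GFP intensity by laser scanning cytometry after 2-day treatment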
# How it was run: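 HeLa cells stably carrying EGFP interrupted by mutant beta-globin IVS2-654 intron (CMV-driven) were treated with compound for 2 days at 37C; corrected splicing was scored as total peak GFP intensity per well (488 nm excitation, 500-520 nm emission).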
# [25] = Confirmation and Secondary Assay for Modulators of Hemoglobin Beta Chain Splicing at IVS2 705 locus (AID 930);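 also: HeLa cells stably expressing the EGFP-705 splicing reporter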
# How it was run: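 HeLa cells stably carrying EGFP interrupted by mutant beta-globin IVS2-705 intron (CMV-driven) were seeded at 500 cells/well, treated next day with compound for 2 days at 37C; corrected splicing restores EGFP, read as total peak GFP intensity per well.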
# [26] = Primary qHTS for inhibitors of SARS-S pseudo-typed particle cell entry (AID 1479145; calls by dose curve; also: nearly all actives have a fitted effect of over 45% in size)
# [27] = Primary qHTS for Huh7 cytotoxicity: counterscreen for inhibitors of MERS-S pseudotyped particle cell entry (AID 1479147; calls by dose curve); settings: outcome: dose series up to 57.1 µM unless noted
# [28] = Primary qHTS for Vero E6 cytotoxicity: counterscreen for inhibitors of SARS-S pseudo-typed particle cell entry (AID 1479150; calls by dose curve); settings: outcome: dose series up to 57.1 µM unless noted
# [29] = Cytotoxicity counterscreen for inhibitors of SARS-CoV-2 cell entry (AID 1645845; calls by dose curve; also: nearly all actives have a fitted effect of over 50% in size)
# How it was run: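 After a 15 min room-temperature ATPLite 1step step, luminescence reflected ATP remaining in HEK293-ACE2 cells exposed to compound for 1 h plus 48 h at 37 C, with percent activity set by cell and no-cell controls.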
# Chain of Cytochrome P450 1A2 (Homo sapiens) (P05177 whole entry, looked up): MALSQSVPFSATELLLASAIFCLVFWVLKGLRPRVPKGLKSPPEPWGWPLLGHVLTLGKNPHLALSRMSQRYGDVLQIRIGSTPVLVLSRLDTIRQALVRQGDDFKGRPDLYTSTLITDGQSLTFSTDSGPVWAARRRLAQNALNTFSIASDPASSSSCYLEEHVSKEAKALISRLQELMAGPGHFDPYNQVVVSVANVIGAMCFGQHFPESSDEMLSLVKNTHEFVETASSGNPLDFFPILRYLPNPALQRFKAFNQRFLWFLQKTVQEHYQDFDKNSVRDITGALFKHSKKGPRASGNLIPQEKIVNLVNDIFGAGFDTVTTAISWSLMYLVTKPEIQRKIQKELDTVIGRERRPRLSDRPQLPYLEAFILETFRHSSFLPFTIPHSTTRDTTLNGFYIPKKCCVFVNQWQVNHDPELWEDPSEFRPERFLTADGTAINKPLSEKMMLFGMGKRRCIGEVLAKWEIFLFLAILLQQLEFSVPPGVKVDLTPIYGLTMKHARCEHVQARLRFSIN
# Chain of Glucocorticoid receptor (Homo sapiens) (P04150 whole entry, looked up, the tested form may be a part): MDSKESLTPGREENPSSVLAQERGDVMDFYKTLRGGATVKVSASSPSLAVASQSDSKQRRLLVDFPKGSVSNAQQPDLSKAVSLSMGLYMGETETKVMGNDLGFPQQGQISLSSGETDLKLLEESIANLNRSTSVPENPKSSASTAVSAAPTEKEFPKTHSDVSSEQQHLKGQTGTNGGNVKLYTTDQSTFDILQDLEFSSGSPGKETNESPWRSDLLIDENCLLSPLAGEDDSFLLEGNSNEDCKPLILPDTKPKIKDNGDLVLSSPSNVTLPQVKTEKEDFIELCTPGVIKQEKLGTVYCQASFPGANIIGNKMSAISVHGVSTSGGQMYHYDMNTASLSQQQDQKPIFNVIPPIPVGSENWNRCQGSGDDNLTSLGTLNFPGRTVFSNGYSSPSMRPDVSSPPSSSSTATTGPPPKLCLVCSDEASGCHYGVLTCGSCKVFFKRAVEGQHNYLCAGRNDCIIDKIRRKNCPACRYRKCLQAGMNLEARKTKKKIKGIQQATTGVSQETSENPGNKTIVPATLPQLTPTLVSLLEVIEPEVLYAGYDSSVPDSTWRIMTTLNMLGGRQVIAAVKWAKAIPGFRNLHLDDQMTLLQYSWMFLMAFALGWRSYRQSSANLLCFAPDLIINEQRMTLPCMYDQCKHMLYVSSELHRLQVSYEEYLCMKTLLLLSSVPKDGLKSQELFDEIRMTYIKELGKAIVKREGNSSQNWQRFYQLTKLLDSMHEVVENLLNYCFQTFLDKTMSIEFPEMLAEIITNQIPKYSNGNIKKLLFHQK
# Chain of DNA dC->dU-editing enzyme APOBEC-3G (Homo sapiens) (Q9HC16 whole entry, looked up): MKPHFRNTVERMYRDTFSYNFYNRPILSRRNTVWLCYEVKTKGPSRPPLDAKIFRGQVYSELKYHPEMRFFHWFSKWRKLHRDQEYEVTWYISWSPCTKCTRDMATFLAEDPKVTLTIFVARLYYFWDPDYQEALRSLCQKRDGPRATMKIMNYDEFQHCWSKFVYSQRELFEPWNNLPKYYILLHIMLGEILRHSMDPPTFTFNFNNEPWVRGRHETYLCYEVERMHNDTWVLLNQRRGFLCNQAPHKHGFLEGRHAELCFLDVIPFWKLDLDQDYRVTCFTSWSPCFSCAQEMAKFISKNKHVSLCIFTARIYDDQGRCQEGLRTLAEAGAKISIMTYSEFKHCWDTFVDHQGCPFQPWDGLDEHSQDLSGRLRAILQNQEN
# Chain of Cytochrome P450 2C19 (Homo sapiens) (P33261 whole entry, looked up): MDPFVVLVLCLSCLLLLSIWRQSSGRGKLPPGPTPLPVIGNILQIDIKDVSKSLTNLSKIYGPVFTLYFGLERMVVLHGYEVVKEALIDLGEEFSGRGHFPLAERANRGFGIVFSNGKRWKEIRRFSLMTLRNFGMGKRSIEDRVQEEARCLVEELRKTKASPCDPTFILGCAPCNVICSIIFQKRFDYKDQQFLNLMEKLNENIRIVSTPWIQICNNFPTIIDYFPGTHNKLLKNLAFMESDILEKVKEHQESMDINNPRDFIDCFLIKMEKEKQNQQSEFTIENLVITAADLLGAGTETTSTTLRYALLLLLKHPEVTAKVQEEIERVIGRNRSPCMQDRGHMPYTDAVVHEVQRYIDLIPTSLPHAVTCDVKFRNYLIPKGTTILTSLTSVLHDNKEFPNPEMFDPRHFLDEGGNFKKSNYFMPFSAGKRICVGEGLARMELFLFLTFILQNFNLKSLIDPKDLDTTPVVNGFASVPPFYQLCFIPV
# Chain of Alpha-galactosidase (Coffea arabica) (Q42656 whole entry, looked up): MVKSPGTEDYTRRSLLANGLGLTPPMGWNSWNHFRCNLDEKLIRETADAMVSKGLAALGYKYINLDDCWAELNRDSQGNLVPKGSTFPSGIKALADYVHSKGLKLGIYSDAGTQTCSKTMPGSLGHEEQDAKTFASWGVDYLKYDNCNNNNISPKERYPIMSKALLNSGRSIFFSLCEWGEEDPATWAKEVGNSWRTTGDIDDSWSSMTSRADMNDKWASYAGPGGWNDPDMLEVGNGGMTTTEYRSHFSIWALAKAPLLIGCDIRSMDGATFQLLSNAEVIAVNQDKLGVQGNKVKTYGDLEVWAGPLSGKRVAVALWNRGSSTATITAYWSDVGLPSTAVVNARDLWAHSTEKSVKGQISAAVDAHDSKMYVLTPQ
# Chain of Muscarinic acetylcholine receptor M1 (Rattus norvegicus) (P08482 whole entry, looked up): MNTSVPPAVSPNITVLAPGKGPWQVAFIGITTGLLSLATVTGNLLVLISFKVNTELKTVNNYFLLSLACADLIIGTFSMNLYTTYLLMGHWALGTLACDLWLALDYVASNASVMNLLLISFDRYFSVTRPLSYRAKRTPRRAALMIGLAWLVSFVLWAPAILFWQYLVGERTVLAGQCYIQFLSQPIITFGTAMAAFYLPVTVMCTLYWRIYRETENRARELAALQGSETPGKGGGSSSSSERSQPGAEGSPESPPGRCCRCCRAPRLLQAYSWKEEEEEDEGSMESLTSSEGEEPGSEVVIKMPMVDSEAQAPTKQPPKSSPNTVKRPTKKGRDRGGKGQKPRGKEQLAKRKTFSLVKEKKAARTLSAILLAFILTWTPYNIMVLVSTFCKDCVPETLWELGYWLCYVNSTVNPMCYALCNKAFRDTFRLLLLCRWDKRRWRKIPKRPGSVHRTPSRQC
# Chain of 3',5'-cyclic-AMP phosphodiesterase 4B (Homo sapiens) (Q07343 whole entry, looked up): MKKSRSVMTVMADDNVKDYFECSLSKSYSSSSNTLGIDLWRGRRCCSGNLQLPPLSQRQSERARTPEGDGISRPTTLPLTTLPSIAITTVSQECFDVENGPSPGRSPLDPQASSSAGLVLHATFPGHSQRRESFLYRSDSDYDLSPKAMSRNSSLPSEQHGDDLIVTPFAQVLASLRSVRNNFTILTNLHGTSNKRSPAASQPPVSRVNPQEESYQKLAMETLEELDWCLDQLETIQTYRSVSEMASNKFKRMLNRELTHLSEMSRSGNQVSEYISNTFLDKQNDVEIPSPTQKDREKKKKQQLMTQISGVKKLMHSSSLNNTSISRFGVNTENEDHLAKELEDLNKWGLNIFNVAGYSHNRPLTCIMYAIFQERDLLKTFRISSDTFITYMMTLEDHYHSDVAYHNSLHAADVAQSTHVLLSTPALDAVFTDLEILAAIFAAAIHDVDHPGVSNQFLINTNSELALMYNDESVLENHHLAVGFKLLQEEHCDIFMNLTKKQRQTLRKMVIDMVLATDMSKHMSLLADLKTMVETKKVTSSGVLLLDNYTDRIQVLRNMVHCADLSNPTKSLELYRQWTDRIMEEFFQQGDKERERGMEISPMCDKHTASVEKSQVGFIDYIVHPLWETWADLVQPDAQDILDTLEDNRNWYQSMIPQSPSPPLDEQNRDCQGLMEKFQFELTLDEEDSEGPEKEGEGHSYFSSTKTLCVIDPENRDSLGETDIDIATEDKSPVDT
# Chain of Cytochrome P450 2D6 (Homo sapiens) (P10635 whole entry, looked up): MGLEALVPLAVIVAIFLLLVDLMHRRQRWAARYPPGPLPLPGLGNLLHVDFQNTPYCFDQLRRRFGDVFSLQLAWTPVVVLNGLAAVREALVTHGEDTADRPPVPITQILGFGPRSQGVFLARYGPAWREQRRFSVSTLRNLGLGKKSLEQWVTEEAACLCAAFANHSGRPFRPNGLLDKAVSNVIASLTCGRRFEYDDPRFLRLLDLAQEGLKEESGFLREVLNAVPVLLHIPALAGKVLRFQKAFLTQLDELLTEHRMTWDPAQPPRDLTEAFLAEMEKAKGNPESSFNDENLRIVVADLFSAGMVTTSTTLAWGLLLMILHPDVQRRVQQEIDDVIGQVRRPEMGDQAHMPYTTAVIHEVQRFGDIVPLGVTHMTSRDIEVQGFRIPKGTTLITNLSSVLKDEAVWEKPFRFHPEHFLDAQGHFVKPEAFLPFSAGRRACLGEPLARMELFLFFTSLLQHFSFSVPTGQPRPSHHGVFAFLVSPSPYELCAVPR
# Chain of Guanine nucleotide-binding protein G(i) subunit alpha-1 (Homo sapiens) (P63096 whole entry, looked up): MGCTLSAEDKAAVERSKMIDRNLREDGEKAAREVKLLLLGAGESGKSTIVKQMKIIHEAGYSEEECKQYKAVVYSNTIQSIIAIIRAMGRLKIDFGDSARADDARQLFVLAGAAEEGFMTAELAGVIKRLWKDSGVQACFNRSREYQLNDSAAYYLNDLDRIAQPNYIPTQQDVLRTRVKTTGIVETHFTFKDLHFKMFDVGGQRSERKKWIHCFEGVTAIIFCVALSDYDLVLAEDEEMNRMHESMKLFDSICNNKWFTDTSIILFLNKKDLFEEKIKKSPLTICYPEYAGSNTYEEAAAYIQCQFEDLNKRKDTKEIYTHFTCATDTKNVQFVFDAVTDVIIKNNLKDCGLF
structure (smiles),measurement,setting,value
c1ccc2c(c1)OC[C@@H](C1=NCCN1)O2,Potency,[1],inactive
same,outcome,[2],inactive
same,Potency,[3],> 46 µM (inactive) and > 20.6 µM (inactive)
same,outcome,[4],inactive
same,outcome,[5],inactive
same,Potency,[6],0.631 µM (active)
same,Potency,[7],7.94 µM (active)
same,Potency,[8],inactive
same,Potency,[9],inactive
same,outcome,[10],inactive
same,outcome,[11],inactive
same,outcome,[12],inactive
same,outcome,[13],inactive
same,outcome,[14],inactive
same,outcome,[15],inactive
same,"activity change, negative = inhibition",[16]; at 25.7 µM (top of the series),1.16% (inactive)
same,max response,[16]; measured here: cell count channel max response,-0.675%
same,max response,[16]; measured here: lipid channel max response,-5.05%
same,Potency,[17],inactive
same,Potency,[18],inactive
same,Potency,[19],inactive
CCN1C[C@]2(COC)CC[C@H](OC)[C@@]34C5C[C@@H]6[C@@H](OC)C[C@@]7(OCO[C@@]7([C@@H](O)C23)[C@@H]14)C5[C@H]6OC (some centres undefined),Potency,[19],inactive
CN1CCN(C(=O)O[C@@H]2c3nccnc3C(=O)N2c2ccc(Cl)cn2)CC1,outcome,[20],inactive
same,Potency,[1],inactive
same,"activity change, negative = inhibition",[21],-27.2% (inactive)
same,outcome,[2],inactive
same,outcome,[4],inactive
same,Potency,[22],inactive
same,Potency,[23],inactive
same,Potency,[6],inactive
same,Potency,[7],inactive
same,Potency,[24],inactive
same,outcome,[25],inactive
same,Potency,[18],inactive
same,Potency,[19],inactive
CCc1ccc(Cc2ccc3c(c2)[C@]2(OC3)O[C@H](CO)[C@@H](O)[C@H](O)[C@H]2O)cc1,Potency,[26],inactive
same,outcome,[27],inactive
same,outcome,[28],inactive
same,Potency,[29],inactive
